In paper PMC4336329 (PLoS ONE, 2015):
The whole screen tested about 310,000 compounds, of which about 2,200 (0.71%) showed an effect of 50% or more. The effect is printed as a negative number. The full list was thinned out, with strong results kept by preference.

What follows are compounds tested against human ether-à-go-go-related gene (hERG) potassium channel (human, UniProt Q12809) (assay: primary screen, population patch clamp on CHO cells stably expressing hERG; higher = less effect of the substance).
Sequence of human ether-à-go-go-related gene (hERG) potassium channel (Q12809 whole entry, looked up): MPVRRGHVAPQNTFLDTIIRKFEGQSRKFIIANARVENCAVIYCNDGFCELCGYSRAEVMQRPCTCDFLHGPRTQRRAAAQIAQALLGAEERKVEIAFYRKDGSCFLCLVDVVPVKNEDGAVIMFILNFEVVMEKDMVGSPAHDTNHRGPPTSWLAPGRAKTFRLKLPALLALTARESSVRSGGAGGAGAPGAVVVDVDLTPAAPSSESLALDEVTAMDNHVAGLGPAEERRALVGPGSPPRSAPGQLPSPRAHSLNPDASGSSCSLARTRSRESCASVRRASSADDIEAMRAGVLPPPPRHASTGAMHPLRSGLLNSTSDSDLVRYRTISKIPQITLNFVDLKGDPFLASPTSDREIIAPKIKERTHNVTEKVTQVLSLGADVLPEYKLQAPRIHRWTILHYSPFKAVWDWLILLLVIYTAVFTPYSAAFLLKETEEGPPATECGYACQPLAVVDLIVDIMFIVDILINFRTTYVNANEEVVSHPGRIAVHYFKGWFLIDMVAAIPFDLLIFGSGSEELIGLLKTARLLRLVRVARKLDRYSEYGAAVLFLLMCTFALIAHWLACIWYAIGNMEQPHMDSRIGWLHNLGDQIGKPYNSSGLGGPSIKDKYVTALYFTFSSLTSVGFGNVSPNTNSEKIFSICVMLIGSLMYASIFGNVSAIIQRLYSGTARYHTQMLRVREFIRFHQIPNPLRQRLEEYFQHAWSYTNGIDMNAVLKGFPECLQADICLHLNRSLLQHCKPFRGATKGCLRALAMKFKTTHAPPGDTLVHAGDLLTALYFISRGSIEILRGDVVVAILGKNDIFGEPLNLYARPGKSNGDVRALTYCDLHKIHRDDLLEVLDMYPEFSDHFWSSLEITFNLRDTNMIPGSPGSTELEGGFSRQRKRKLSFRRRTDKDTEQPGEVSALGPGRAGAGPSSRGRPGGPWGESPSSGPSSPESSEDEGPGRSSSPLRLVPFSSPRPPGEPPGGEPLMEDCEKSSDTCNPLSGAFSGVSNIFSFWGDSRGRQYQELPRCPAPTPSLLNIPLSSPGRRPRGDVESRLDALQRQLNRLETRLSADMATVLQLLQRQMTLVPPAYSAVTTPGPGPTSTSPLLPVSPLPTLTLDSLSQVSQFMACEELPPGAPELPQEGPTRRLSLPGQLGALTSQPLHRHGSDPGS

Structure (SMILES)	hERG current change (%, negative = inhibition) at 1uM
CCCc1cc(=O)[nH]c(SCC(=O)NC)n1	-0.511%
Cc1ccc(OCC(O)CNCc2ccc(F)cc2)cc1 (centres unmarked)	-14.2%
O=C1N(Cc2cccc(Cl)c2)C[C@@H]2C[C@@H](c3cccn3-c3cccnc3)N3CCC[C@@]123	3.63%
Brc1ccc(-[n+]2c(-c3ccccc3)cc(-c3ccccc3)cc2-c2ccccc2)cc1.[O-][Cl+3]([O-])([O-])[O-]	-18.7%
Cc1ccc(C(=O)C[n+]2cccc3ccccc32)cc1.[Br-]	7.24%
O=C(Nc1ccccc1N1CCN(C(=O)c2ccc(Cl)cc2)CC1)c1cccc([N+](=O)[O-])c1	-65.2%
Cc1ccc(SCC(=O)Nc2ccc(C(=O)Nc3ccc(O)cc3)cc2)cc1	12.6%
COCCNC(=O)c1ccccc1NC(=O)c1ccc(OC)c(OC)c1	4.05%
CCn1c(/N=C/c2ccc(OC)cc2O)nc2ccccc21	14%
OCCOc1cccc(CN2CCC(CO)(CCOc3ccccc3)CC2)c1	-2.72%
COc1cc2c(=O)n(CCC(=O)NCC3CCCO3)c(=O)n(CC(=O)Nc3ccc(C)c(C)c3)c2cc1OC (centres unmarked)	11.6%
Cc1nonc1OCCN1CCN(c2ccccc2[N+](=O)[O-])CC1.Cl	-2.31%
O=C(NCCc1ccccc1)c1ccc2nccnc2c1	20.4%
CC(=O)N1CCN(c2ccc(NC(=O)c3ccc(Br)o3)cc2Cl)CC1	-1.25%
CCOC(=O)c1ccc(S(=O)(=O)N2CCN(CC(O)COc3cccc(C(C)=O)c3)CC2)cc1.O=C(O)C(=O)O (centres unmarked)	10%
CCCCN(C)CCCNC(=O)c1cc(-c2cccs2)nc2ccccc12	-80.8%
CCOC(=O)Cn1c2c(c(=N)c3c1CCC3)CCC2.Cl	10.2%
CC(C)C[C@@H](COc1ccccc1)N1CCN(CC(C)C)CCC1=O	-21.2%
Cc1cc(NC(=O)CCC(=O)N(Cc2cccnc2)C(C(=O)NC(C)(C)C)c2ccccc2Cl)no1 (centres unmarked)	14.7%
Cc1ccccc1-c1nc(CN2CCC(C(=O)NCCC3=CCCCC3)CC2)c(C)o1	-32%
COc1ccc(C(=O)NCC(=O)OCc2ccc(F)cc2Cl)cc1OC	11.2%
CCN(CC)CCN(C(=O)C1=COCCO1)c1nc2c(OC)ccc(OC)c2s1.Cl	-84.9%

Structure (SMILES)	hERG current change (%, negative = inhibition) at 1uM
Cc1occc1-c1nnc(SCC(=O)Nc2nccs2)n1Cc1ccco1	3.28%
CN(C)CCCNC(=O)/C(=C\C=C\c1ccccc1)NC(=O)c1ccc([N+](=O)[O-])cc1	-42%
CCN(CC)CCCNC(=O)c1cn(CC)c2ccc(S(=O)(=O)N(C)C3CCCCC3)cc2c1=O	-5.96%
COC(=O)c1ccc(SCc2cnc(Cl)s2)cc1	7.26%
CS(=O)(=O)Nc1ccc(C2=NN(C(=O)c3ccco3)C(c3cccc(F)c3)C2)cc1 (centres unmarked)	-85.9%
COc1ccc(/C=C(/NC(=O)c2ccccc2)C(=O)N2CCCC2)cc1OC	14.3%
c1ccc2c(c1)CCCn1nnnc1-2	6.71%
CSCC(=O)N1CCCC(N2CCN(c3ccc(F)cc3)CC2)C1 (centres unmarked)	0.918%
Cc1nc2nc(C)c(CCC(=O)N3CCc4ccccc43)c(C)n2n1	-36.3%
CCNc1nnc(-c2ccc(C)cc2)o1	9.37%
CCCCC(=O)Nc1ccc2c(c1)nc(CN1CCN(C(=O)OCC)CC1)n2C	13.1%
O=C1CCC([N+](=O)[O-])C(c2cc(Br)ccc2F)N1 (centres unmarked)	14.5%
O=C(CSc1nc(-c2cccs2)nc2ccccc12)NC1CCS(=O)(=O)C1 (centres unmarked)	17.3%
Cc1ccc(S(=O)(=O)Nc2ccc(C(=O)NCc3cccnc3)cc2)cc1	10.9%
CCNC(=S)N1CCc2ccccc2C1	9.59%
Cl.O=C(c1ccco1)N1CCN(CCOc2ccc(F)cc2)CC1	-0.809%
Cc1ccc(S(=O)(=O)NCCC(=O)NC(C)CCc2ccccc2)cc1 (centres unmarked)	-10.7%
N=c1c(C(=O)NCc2ccco2)cc2c(=O)n3ccccc3nc2n1Cc1ccc(Cl)cc1	-55.7%
CCOC(=O)C1(Cc2ccc(Cl)cc2)CCN(CCCn2cccn2)CC1	-77%
c1ccc(CN2C3=NCCN3c3ccccc32)cc1	2.38%
O=C(CN1CCN(C(=O)C2COc3ccccc3O2)CC1)Nc1ccccc1 (centres unmarked)	-22.5%
O=S(=O)(c1ccccc1)N(CC(O)CN1CCOCC1)c1ccccc1 (centres unmarked)	9.04%

Structure (SMILES)	hERG current change (%, negative = inhibition) at 1uM
C#CCNC(=O)C1=C[C@H](c2ccc(Br)cc2)C[C@H](OCCCCO)O1	11.3%
CC(C)NC(=O)NS(=O)(=O)c1cnccc1NC1CC2CCC1C2 (centres unmarked)	9.06%
COC(=O)c1nn(-c2cccc(C(F)(F)F)c2)ccc1=O	8.73%
OCCC1CN(Cc2cc3ccccc3o2)CCN1Cc1ccc(F)cc1 (centres unmarked)	15.2%
O=C(CSc1nnc(-c2ccccc2Br)o1)Nc1cccc2ccccc12	3.82%
CC1=NNC(=O)C1CCC(=O)N/N=C/c1ccc(Cl)cc1Cl (centres unmarked)	12.6%
O=C(NCCc1cccs1)C1CC(c2c(Cl)cccc2Cl)=NO1 (centres unmarked)	10.6%
CCn1cc(CN2CCC(n3nccc3NC(=O)c3cccc(F)c3)CC2)cn1	6.11%
CCCCCC(=O)N1CCN(CCN=CC2=C(O)CC(c3cccs3)CC2=O)CC1 (centres unmarked)	-109%
OC(COCc1ccc(Cl)cc1)CN1CCN(CC(O)COCc2ccc(Cl)cc2)CC1 (centres unmarked)	-67.5%
CC1CCN(CC(=O)Nc2ccccc2C(=O)NC2CC2)CC1	5.31%
Cc1cccc(CN2CCN(CC(=O)NCCCN3CCN(c4ccc(F)cc4)CC3)C2=O)c1	-54.5%
O=C(CCn1c(=O)[nH]c2ccsc2c1=O)N1CCN(c2cccc(Cl)c2)CC1	-6.52%
CC(C)OC(=O)CC(=O)CSc1nc2c(cc1C#N)CCC2	16.3%
O=C(C1CCN(C2CC(=O)N(c3ccc(Cl)cc3)C2=O)CC1)N1CCOCC1 (centres unmarked)	2.01%
CSc1ccc(/C=C(/NC(=O)c2ccccc2)C(=O)NCCCn2ccnc2)cc1	-15.6%
COc1cccc2sc(NN)nc12	0.731%
Cc1cc(C)c2c(CN3CCN(C/C=C/c4ccccc4)CC3)cc(=O)oc2c1	-41.5%
COc1ccc(OCC(=O)Nc2c3c(nn2-c2ccccc2)CS(=O)(=O)C3)cc1	7.69%
CCCCN(Cc1ccccc1)C1CCN(Cc2ccccc2)CC1	-14.5%
CCCCCCCOC(=O)c1nc(Cl)c(Cl)c(N)c1Cl	0.504%
Cc1nnc(NC(=O)CSc2nnc(CC(=O)Nc3ccccc3C)n2C)s1	17.4%

Structure (SMILES)	hERG current change (%, negative = inhibition) at 1uM
CN1/C(=C\C=C\C2=[N+](C)c3ccc4ccccc4c3C2(C)C)C(C)(C)c2ccccc21.[O-][Cl+3]([O-])([O-])[O-]	-43.6%
COc1ccc(N2CCN(CC(O)COC(c3ccccc3)c3ccccc3)CC2)cc1 (centres unmarked)	-14.2%
OCC1(Cc2ccccc2)CCN(CCCC2CCCC2)CC1	-79%
COCCCn1c(Cc2csc(Nc3cccc(Cl)c3)n2)nnc1SCC(=O)OC1CCCCC1	-0.506%
COCCn1c(SCC(=O)N2CCCCC2)nc2ccccc2c1=O	-30.8%
Clc1ccc2c(N3CCOCC3)ccnc2c1	0.204%
Clc1ccc(CN2CCC(c3nc4ccc(Cl)cc4[nH]3)CC2)cc1	-78.7%
COCCNC(=O)c1ccc(CSc2nc3ccccc3s2)cc1	3.95%
COc1cccc(N2CC(C(=O)OC(C)C(=O)c3ccccc3)CC2=O)c1 (centres unmarked)	5.64%
CSc1ccc(/C=C(/NC(=O)c2ccccc2)C(=O)N2CCN(C)CC2)cc1	-48.7%
O=C(Oc1ccc(C(=S)N2CCOCC2)cc1)c1ccccc1	28.6%
CCOC(=O)C1CCN(C2CCN(C(=O)c3oc4c(F)cccc4c3C)CC2)CC1	-67%
COc1ccc(N(C(=O)/C=C/c2ccc(OC)c(OC)c2)C2=CC3CCC(C2)N3C)cc1.Cl (centres unmarked)	-42.8%
Cc1cc(C)c2cc(CN(CCO)C(=O)Nc3ccc(Cl)cc3)c(=O)[nH]c2c1	3.03%
NNC(=O)c1ccc(-c2ccccc2F)cc1	14.8%
CCOc1ccc2nc(N3CCC(C(=O)N4CCC5(CC4)OCCO5)CC3)sc2c1	6.77%
CC1(C)Cc2c(cnn2-c2ccccc2)C(NC(=O)c2ccoc2)C1 (centres unmarked)	-91.7%
Cc1cc(C)c(-c2cc(C(F)(F)F)no2)c(=O)[nH]1	12.2%
O=C(CN1CCN(c2ccc(Cl)cc2)CC1)Nc1ccc(F)c(F)c1	-1.8%
CC(C)(C)c1nc(NCC2CCCO2)c2nnn(Cc3ccccc3)c2n1 (centres unmarked)	13.9%
